CYP2C9 inh: inhibitors of human CYP2C9; P11712; CYP2C9 Supersomes, luciferin-H conversion, luminescence; inhibition, % at 5 µM; 96,000 tested, 20% active; AID 777;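 active = blocking of liver enzyme CYP2C9 beyond about 50% at 5 µM, limit read from the data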
Pyk2 oligo antag: blocks oligomerization of human Pyk2 in cells. Q293 cells, Pyk2 FERM NanoBiT luminescence; stronger effect = lower value. z-score (the deposit names both 25 µM and 10 µM). 99,000 tested, 0.83% active. AID 1347419;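 active = Z-score of -3 or lower, scaled per plate to the spread of control and sample wells; inactive = z-score above -3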;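 also: negative z-score means lost luminescence so less FERM oligomerization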
Target sequence (Q14289 whole entry, looked up): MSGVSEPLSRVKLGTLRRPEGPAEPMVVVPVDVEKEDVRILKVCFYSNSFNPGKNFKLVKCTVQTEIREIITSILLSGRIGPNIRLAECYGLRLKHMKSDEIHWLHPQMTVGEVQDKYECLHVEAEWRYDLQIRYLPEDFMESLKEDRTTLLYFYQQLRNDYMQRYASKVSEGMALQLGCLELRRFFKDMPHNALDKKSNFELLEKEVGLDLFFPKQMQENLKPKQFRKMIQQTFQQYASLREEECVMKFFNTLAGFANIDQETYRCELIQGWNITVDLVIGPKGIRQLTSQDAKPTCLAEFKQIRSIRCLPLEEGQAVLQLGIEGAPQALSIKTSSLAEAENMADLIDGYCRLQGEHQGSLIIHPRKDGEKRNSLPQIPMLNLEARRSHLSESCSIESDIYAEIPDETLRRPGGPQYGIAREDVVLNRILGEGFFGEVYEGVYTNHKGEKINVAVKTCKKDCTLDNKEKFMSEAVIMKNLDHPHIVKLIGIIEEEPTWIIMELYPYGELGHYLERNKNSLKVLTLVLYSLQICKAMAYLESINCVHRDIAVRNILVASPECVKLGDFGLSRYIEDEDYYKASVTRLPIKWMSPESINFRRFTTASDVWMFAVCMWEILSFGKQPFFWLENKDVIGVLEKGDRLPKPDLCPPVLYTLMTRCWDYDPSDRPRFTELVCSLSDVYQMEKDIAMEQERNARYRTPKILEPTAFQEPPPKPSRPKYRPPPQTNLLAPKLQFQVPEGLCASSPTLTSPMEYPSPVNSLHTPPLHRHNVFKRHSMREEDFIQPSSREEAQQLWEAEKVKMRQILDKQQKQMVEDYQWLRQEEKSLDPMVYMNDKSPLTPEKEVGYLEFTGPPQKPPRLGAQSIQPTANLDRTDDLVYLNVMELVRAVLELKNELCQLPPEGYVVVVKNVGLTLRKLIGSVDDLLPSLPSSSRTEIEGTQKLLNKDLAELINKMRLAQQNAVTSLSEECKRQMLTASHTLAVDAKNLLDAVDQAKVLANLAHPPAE
CYP2C19 act: increases human CYP2C19 enzyme activity. P33261. recombinant CYP2C19, luciferin-H EGE luminescence; stronger effect = higher value; 0 = fully inhibited enzyme, 1 = untreated enzyme. activation factor at 5 µM. 96,000 tested, under 10 active. AID 1025;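 active = activation factor of at least 2 at 5 µM in the primary screen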;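 also: 0 = wells with 2.5 mM tranylcypromine and 1 = vehicle-only wells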
CYP2C19 inhib: human CYP2C19 inhibition | 96,000 tested, 21% active | CYP2C19 Supersomes, luciferin-H EGE luminescence, 30 min | P33261 | inhibition, % at 5 µM;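 active = CYP2C19 inhibition above a set limit at 5 µM in the primary screen, cut at about 50% in these data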;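 also: plate controls were negative control wells for no effect and 2.5 mM tranylcypromine positive control for full effect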
CYP2C9 act: increases human cytochrome P450 2C9 activity; recombinant CYP2C9, luciferin-H conversion, luminescence; stronger effect = higher value; factor 1 = untreated enzyme, 0 = blocked; activation factor at 5 µM; 96,000 tested, 1.4% active; AID 1024;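 active = activation factor of 2 or more for CYP2C9 at a 5 µM dose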;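 also: 0 = sulfaphenazole-blocked wells and 1 = vehicle-only wells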
* marks the source's active call; other numbers are inactive results. Rows were chosen to be rich in hits. Some 28% of all compounds tested hit in one or more screens of this group.

`Cc1ccc(NC(=O)C2CCCN2S(=O)(=O)c2cccc3cccnc23)cc1F` (stereo unspecified) gave CYP2C9 inh 94*, CYP2C19 act 0.8, CYP2C19 inhib 23 and CYP2C9 act 0.1.
COc1ccc(C2NC(=S)N3C(c4ccc(OC)cc4)NC(=S)N23)cc1 (stereo unspecified) was read as CYP2C9 inh 28, Pyk2 oligo antag -2.2, CYP2C19 act 0.5, CYP2C19 inhib 51* and CYP2C9 act 0.7.
Screening CCOc1ccc(-n2nc3c(=S)[nH]nc(C)c3c2C)cc1 returned Pyk2 oligo antag -0.81.
Screening CCc1ccc(CC2S/C(=C(\C#N)C(C)=O)NC2=O)cc1 (stereo unspecified) returned CYP2C9 inh 78*, Pyk2 oligo antag -0.01, CYP2C19 act 0.9, CYP2C19 inhib 12 and CYP2C9 act 0.2.
Cc1cc(C)n(S(=O)(=O)c2cc(C(=O)O)c(Cl)cc2Cl)n1 was read as CYP2C9 inh 22, Pyk2 oligo antag 2.5, CYP2C19 act 0.9, CYP2C19 inhib 11 and CYP2C9 act 0.8.
CC(C)c1nc(SCC(=O)Nc2nc3c(s2)CCCC3)c2ccccc2n1 was read as CYP2C9 inh -2, Pyk2 oligo antag 0.7, CYP2C19 act 0.8, CYP2C19 inhib 20 and CYP2C9 act 1.
Screening Cc1ccc(C(=O)CSC2=C(C#N)C(c3ccco3)C3=C(CC(C)(C)CC3=O)N2)cc1 (stereo unspecified) returned CYP2C9 inh 88*, Pyk2 oligo antag 0.49, CYP2C19 act 0.1, CYP2C19 inhib 88* and CYP2C9 act 0.1.
Screening CC(=O)Nc1cccc(-c2nnc(SCC(=O)n3c4c(c5ccccc53)CCCC4)n2C)c1 returned CYP2C9 inh -12, Pyk2 oligo antag -0.48, CYP2C19 act 0.1, CYP2C19 inhib 93* and CYP2C9 act 1.1.
For Cc1csc(NC(=O)Cc2nn(C)c(=O)c3ccccc23)n1 the results were CYP2C9 inh 16, Pyk2 oligo antag 0.42, CYP2C19 act 1.1, CYP2C19 inhib -7 and CYP2C9 act 0.8.
Screening CC1(C)CC(=O)C2=C(C1)NC(SCC(=O)Nc1ccccc1)=C(C#N)C2c1ccco1 (stereo unspecified) returned CYP2C9 inh 95*, Pyk2 oligo antag -1.2, CYP2C19 act 0, CYP2C19 inhib 96* and CYP2C9 act 0.
Cn1c2c(c(=O)n(C)c1=O)C(c1ccccc1OC(F)F)C1=C(CCCC1=O)N2 (stereo unspecified) was read as Pyk2 oligo antag 0.57.
Screening COc1ccc(N(C(=O)Cn2nnc3ccccc32)C(C(=O)NCc2ccco2)c2cccnc2)cc1 (stereo unspecified) returned CYP2C9 inh 7, Pyk2 oligo antag -0.52, CYP2C19 act 0.2, CYP2C19 inhib 78* and CYP2C9 act 0.9.
O=C(/C=C/c1ccc(OCCCF)cc1)NCc1ccc(Cl)cc1 was read as CYP2C9 inh 10, Pyk2 oligo antag 1.1, CYP2C19 act 0.7, CYP2C19 inhib 34 and CYP2C9 act 0.9.
Screening COc1cccc(CNC(=O)C2CCCN(S(=O)(=O)c3c(C)n[nH]c3C)C2)c1 (stereo unspecified) returned CYP2C9 inh 21, Pyk2 oligo antag -0.75, CYP2C19 act 0.8, CYP2C19 inhib 18 and CYP2C9 act 0.8.
Screening CN(CC(=O)N1CCc2ccccc21)S(=O)(=O)c1cccs1 returned CYP2C9 inh -199, Pyk2 oligo antag 0.98, CYP2C19 act 0.1, CYP2C19 inhib 89* and CYP2C9 act 3*.
`CNS(=O)(=O)c1cccc(C(=O)OCC(=O)N2CCc3ccccc3C2)c1` gave CYP2C9 inh -70, Pyk2 oligo antag 1.6, CYP2C19 act 0.7, CYP2C19 inhib 33 and CYP2C9 act 1.7.
Screening COc1cc(NC(=O)c2ccco2)c(OC)cc1NC(=O)CCC(=O)Nc1cc(C)ccc1C returned CYP2C9 inh 46, Pyk2 oligo antag 0.09, CYP2C19 act 0.7, CYP2C19 inhib 28 and CYP2C9 act 0.5.
For Cc1ccc(C2/C(=C(/O)c3ccc(Br)cc3)C(=O)C(=O)N2Cc2ccco2)o1 (stereo unspecified) the results were CYP2C9 inh 72*, Pyk2 oligo antag 1.2, CYP2C19 act 1.1, CYP2C19 inhib -13 and CYP2C9 act 0.3.
For CCOc1ccc(S(=O)(=O)N(C)CCO)cc1-c1nc2c(C(C)(C)C)nn(C)c2c(=O)[nH]1 the results were CYP2C9 inh 67*, Pyk2 oligo antag -0.48, CYP2C19 act 0.4, CYP2C19 inhib 64* and CYP2C9 act 0.3.
Screening Cc1ccc(S(=O)(=O)NC(=O)COc2ccccc2C(N)=O)cc1 returned CYP2C9 inh 49, Pyk2 oligo antag 0.96, CYP2C19 act 0.9, CYP2C19 inhib 14 and CYP2C9 act 0.5.
For O=C(Nc1ccccc1)NC1(C(=O)N2CCN(c3ncccn3)CC2)CCCCC1 the results were CYP2C9 inh -16, Pyk2 oligo antag -0.27, CYP2C19 act 0.8, CYP2C19 inhib 15 and CYP2C9 act 1.2.
Screening Cc1ccc2nsnc2c1S(=O)(=O)N1CCN(C(=O)C2CCCO2)CC1 (stereo unspecified) returned CYP2C9 inh 15, Pyk2 oligo antag 0.2, CYP2C19 act 1, CYP2C19 inhib 1 and CYP2C9 act 0.9.
`Cn1c(-c2ccc(F)cc2)cnc1NCc1cccc(F)c1` gave CYP2C9 inh 37, Pyk2 oligo antag -0.2, CYP2C19 act 0.5, CYP2C19 inhib 53* and CYP2C9 act 0.6.
`COc1ccc(NC(=O)NCCCN2CCN(c3cc(C)ccc3C)CC2)cc1` gave CYP2C9 inh 21, CYP2C19 act 0.8, CYP2C19 inhib 22 and CYP2C9 act 0.8.
`O=C(Nc1ccc(S(=O)(=O)NCc2ccccc2)cc1)c1ccc(Br)o1` gave Pyk2 oligo antag 0.07.
`CC(=O)c1cc(-c2nc3ccccc3n2C)n(C)c1` gave CYP2C9 inh 73*, Pyk2 oligo antag 0.46, CYP2C19 act 0.4, CYP2C19 inhib 56* and CYP2C9 act 0.3.
`COC(=O)C1=CNC=C(C(=O)OC)C1c1ccccc1Cl` gave CYP2C9 inh 70*, Pyk2 oligo antag -2.1, CYP2C19 act 0.2, CYP2C19 inhib 84* and CYP2C9 act 0.3.
`Cc1ccccc1-c1noc(C23CC4CC(CC(C4)C2)C3)n1` gave CYP2C9 inh -1, Pyk2 oligo antag -0.34, CYP2C19 act 1, CYP2C19 inhib 0 and CYP2C9 act 1.
`CSc1nnc(-c2sc3cc(C(F)(F)F)cnc3c2-c2cccnc2)n1C` gave CYP2C9 inh 33, Pyk2 oligo antag -0.78, CYP2C19 act 0.7, CYP2C19 inhib 31 and CYP2C9 act 0.7.
Screening Cc1cc(C)c(NC(=O)Cn2cc3c(n2)CCCC3)c(C)c1 returned CYP2C9 inh -11, CYP2C19 act 0.9, CYP2C19 inhib 8 and CYP2C9 act 1.1.
Screening COCCNC(=O)CCc1nc(-c2ccccc2)no1 returned CYP2C9 inh -3, Pyk2 oligo antag -1, CYP2C19 act 1, CYP2C19 inhib 1 and CYP2C9 act 1.
`Cc1ccccc1-n1c(SC/C(O)=C(\C#N)c2nc3ccccc3[nH]2)nnc1-c1ccncc1` gave CYP2C9 inh 95*, Pyk2 oligo antag -1.7, CYP2C19 act 0.1, CYP2C19 inhib 86* and CYP2C9 act 0.
